Experimental findings from PubChem BioAssay (NCI) are described below.

Structures are written as SMILES. Compounds without any hit were thinned out: in the full panel of roughly 83,000, 20% have a hit.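 Single-concentration screen, 48 h exposure, 96-well plates. Endpoint: percent growth. Below 10 = active.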 A number with no mark means an inactive call. Activity calls are given as the source filed them.

Among the test systems are HCT-15 colon; HT29 colon; SNB-75 CNS; SNB-19 CNS; U251 CNS; PC-3 prostate; SK-MEL-5 melanoma; UACC-62 melanoma; LOX IMVI melanoma; SK-MEL-28 melanoma; SK-MEL-2 melanoma; EKVX NSCLC; SN12C renal; UO-31 renal; TK-10 renal; ACHN renal; CAKI-1 renal; A498 renal; CCRF-CEM leukemia; MOLT-4 leukemia.
Common to all, as to experiment: NCI-60 one-dose screen, 48 h (100 = growth as untreated, 0 = no growth, -100 = all killed)
What all share (conditions): 10 µM unless noted

As for `CCCCSCC(=O)c1ccccc1`, the growth was 104% in the experiment with HCT-15 colon; 92.2% with HT29 colon; 82.3% with SNB-75 CNS; 98.1% in the experiment with SNB-19 CNS; 97.3% with U251 CNS; 81.5% with PC-3 prostate. Further, the growth with SK-MEL-5 melanoma is 102%; with UACC-62 melanoma it was 102%; with LOX IMVI melanoma it was 101%; in the experiment on SK-MEL-28 melanoma it was 108%; with SK-MEL-2 melanoma it was 85.2%; in the experiment on EKVX NSCLC it was 99%. The growth in the experiment on SN12C renal is 103%; in the experiment with UO-31 renal it was 85%; in the experiment on TK-10 renal it was 86.1%; in the experiment on ACHN renal, 101%; with CAKI-1 renal it was 94.4%; in the experiment with A498 renal, 106%. Moreover, the growth was 91.9% in the experiment with CCRF-CEM leukemia and 92.9% in the experiment with MOLT-4 leukemia.
With `O=C1/C(=C/c2cccc([N+](=O)[O-])c2)COc2ccc(O)cc21`, the growth in the experiment with HCT-15 colon was -9.57% (active); in the experiment with HT29 colon, 3.32% (active); in the experiment with SNB-75 CNS, 79.4%; in the experiment on SNB-19 CNS it was 72.2%; with U251 CNS it was 2.17% (active); with PC-3 prostate, 42.9%. The growth in the experiment with SK-MEL-5 melanoma is 89.1%; with UACC-62 melanoma, 59.4%; in the experiment with LOX IMVI melanoma, -80.6% (active); with SK-MEL-28 melanoma it was 82.7%; in the experiment on SK-MEL-2 melanoma, 91.3%; in the experiment with EKVX NSCLC it was 95.8%. For the same compound, the growth in the experiment with SN12C renal was 13.1%; in the experiment on UO-31 renal, 22.4%; with TK-10 renal, 87%; in the experiment on ACHN renal it was 6.88% (active); with CAKI-1 renal it was 52.8%; in the experiment on A498 renal it was 102%. Besides, the growth in the experiment on CCRF-CEM leukemia is 0.606% (active); in the experiment on MOLT-4 leukemia, 18.2%.
As to `C=C(CO)[C@@H]1CC[C@]2(COC3CCCCO3)CC[C@]3(C)[C@H](CC[C@@H]4[C@@]5(C)C=C(C=O)C(=O)C(C)(C)[C@@H]5CC[C@]43C)[C@@H]12` (stereo not given in full), the growth was -90.5% (active) with HCT-15 colon; -83.6% (active) in the experiment on HT29 colon; -51.6% (active) with SNB-75 CNS; -83.8% (active) in the experiment with SNB-19 CNS; -88.6% (active) in the experiment on U251 CNS; -82.5% (active) in the experiment with PC-3 prostate. The growth in the experiment with SK-MEL-5 melanoma was -95.1% (active); in the experiment with UACC-62 melanoma, -76.7% (active); in the experiment on LOX IMVI melanoma, -88.4% (active); in the experiment on SK-MEL-28 melanoma, -71.3% (active); with SK-MEL-2 melanoma, -57.3% (active); with EKVX NSCLC, -82.8% (active). In addition, the growth is -67.3% (active) with SN12C renal; -96.9% (active) with UO-31 renal; -96.2% (active) with TK-10 renal; -100% (active) in the experiment on ACHN renal; -76% (active) in the experiment with CAKI-1 renal; -97.7% (active) in the experiment with A498 renal. Further, the results for the growth with CCRF-CEM leukemia and in the experiment with MOLT-4 leukemia were -62.9% (active) and -32.2% (active), respectively.
For `COC(=O)c1nc(-c2ccccc2)oc1S(=O)(=O)N1CCC(C(N)=O)CC1`, the growth in the experiment on HCT-15 colon was 42.8%; in the experiment on HT29 colon, 32.9%; in the experiment with SNB-75 CNS, 93.2%; with SNB-19 CNS, 93.3%; in the experiment on U251 CNS, 88.6%; in the experiment on PC-3 prostate, 62.7%. Moreover, the growth with SK-MEL-5 melanoma is 81.6%; in the experiment with UACC-62 melanoma it was 79.6%; in the experiment on LOX IMVI melanoma, 63.7%; with SK-MEL-28 melanoma, 63.4%; in the experiment with SK-MEL-2 melanoma, 91.2%; with EKVX NSCLC, 69.7%. Moreover, the growth was 83.6% with SN12C renal; 55.3% in the experiment on UO-31 renal; 23.2% with TK-10 renal; 39.6% in the experiment with ACHN renal; 49.5% in the experiment with CAKI-1 renal; 87.4% in the experiment on A498 renal. Also, the growth in the experiment with CCRF-CEM leukemia was -3.72% (active); with MOLT-4 leukemia it was 1.95% (active).
With `COc1ccc(OC)c(Nc2nnc(-c3ccc(Cl)cc3)o2)c1`, the growth with HCT-15 colon is 96%; in the experiment with HT29 colon, 48.9%; in the experiment with SNB-75 CNS it was 59.4%; with SNB-19 CNS, 58.4%; in the experiment with U251 CNS, 2.55% (active); in the experiment on PC-3 prostate it was 88.4%. Further, the growth with SK-MEL-5 melanoma is 104%; with UACC-62 melanoma, 97.5%; with LOX IMVI melanoma, 73.8%; with SK-MEL-28 melanoma it was 102%; in the experiment with SK-MEL-2 melanoma it was 96.9%; in the experiment on EKVX NSCLC, 82.5%. Moreover, the growth is 90.1% with SN12C renal; 51.8% in the experiment on UO-31 renal; 36% in the experiment with TK-10 renal; 30.8% in the experiment with ACHN renal; 65.3% with CAKI-1 renal; 96% with A498 renal. The growth with CCRF-CEM leukemia is 108%; in the experiment on MOLT-4 leukemia it was 88.5%.
For the compound `CCCNc1nc2ccccc2c2c(=O)c3cccc(Cl)c3sc12`, the growth in the experiment on HCT-15 colon was 89.7%; in the experiment on HT29 colon, 81.8%; with SNB-75 CNS it was 82.3%; in the experiment with SNB-19 CNS it was 110%; with U251 CNS, 97.9%; in the experiment with PC-3 prostate it was 88.5%. The growth in the experiment on SK-MEL-5 melanoma was 97.6%; in the experiment with UACC-62 melanoma, 84.3%; in the experiment with LOX IMVI melanoma it was 90.2%; in the experiment on SK-MEL-28 melanoma, 115%; with SK-MEL-2 melanoma, 102%; in the experiment on EKVX NSCLC, 85.1%. For the same compound, the growth in the experiment with SN12C renal was 105%; in the experiment on UO-31 renal it was 66.9%; with TK-10 renal, 129%; in the experiment on ACHN renal, 92.7%; with CAKI-1 renal, 71.7%; in the experiment with A498 renal, 124%. Further, the values for the growth in the experiment with CCRF-CEM leukemia and with MOLT-4 leukemia were 92.2% and 93.9%, respectively.
As to `Cn1cccc1/C=C1\C(=O)Nc2ccccc21`, the growth in the experiment with HCT-15 colon is 50.9%; in the experiment on HT29 colon it was 103%; in the experiment on SNB-75 CNS, 90.3%; in the experiment with SNB-19 CNS, 90.4%; with U251 CNS, 97.7%; in the experiment with PC-3 prostate it was 94.2%. Further, the growth was 56.6% with SK-MEL-5 melanoma; 90.6% with UACC-62 melanoma; 87.2% in the experiment on LOX IMVI melanoma; 112% with SK-MEL-28 melanoma; 114% in the experiment on SK-MEL-2 melanoma; 34.4% with EKVX NSCLC. Further, the growth was 94% in the experiment with SN12C renal; 62.9% with UO-31 renal; 72.2% in the experiment on TK-10 renal; 98.2% in the experiment with ACHN renal; 86% with CAKI-1 renal; 125% with A498 renal. Besides, the growth is 104% with CCRF-CEM leukemia and 97.7% in the experiment with MOLT-4 leukemia.
